Rows were chosen to be rich in hits. Some 7.3% of all compounds tested hit in one or more screens of this group.
AmpC inh no detg: AmpC beta-lactamase inhibition without detergent | AID 485341 | 330,000 compounds, 0.52% hits | Potency, µM (titrated, usually from 57.1 µM), hits mostly inhibitors | AmpC nitrocefin hydrolysis, absorbance 480 nm, 0.0001% Triton; also: nearly all actives have a fitted effect of over 20% in size
Target sequence (P00811 whole entry, looked up): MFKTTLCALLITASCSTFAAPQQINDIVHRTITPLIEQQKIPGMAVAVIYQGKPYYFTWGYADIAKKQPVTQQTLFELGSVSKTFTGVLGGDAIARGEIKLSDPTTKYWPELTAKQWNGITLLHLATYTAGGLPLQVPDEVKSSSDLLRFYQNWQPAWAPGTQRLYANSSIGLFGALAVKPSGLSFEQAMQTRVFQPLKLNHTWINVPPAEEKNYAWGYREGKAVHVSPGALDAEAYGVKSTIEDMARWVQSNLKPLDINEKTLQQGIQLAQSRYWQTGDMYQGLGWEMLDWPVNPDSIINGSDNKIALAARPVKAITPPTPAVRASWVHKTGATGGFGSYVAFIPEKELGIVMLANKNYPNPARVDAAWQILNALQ
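AmpC (5.3 nM in the dispensed reagent) in 20 mM phosphate pH 7.0 with 0.01% (detergent screen) or 0.0001% Triton X-100 was preincubated with compounds for 15 min at room temperature. Nitrocefin was then added from an 800 uM solution, and hydrolysis was followed at 480 nm.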
FMDV antiviral: blocks foot and mouth disease virus | AID 1159524 | Potency, µM (top dose mostly 57.9 µM), hits mostly inhibitors | FMDV antiviral cell-based qHTS | 410,000 compounds, 1.2% hits; calls by dose curve; tested in HEK293T cells; also: read-out not given here; nearly all actives have a fitted effect of over 45% in size
AmpC detergent: AmpC beta-lactamase inhibition with detergent present; AmpC hydrolysis of nitrocefin, absorbance 480 nm, 0.01% Triton; Potency, µM (highest dose often 114 µM), usual class: inhibitors; 370,000 compounds, 0.041% hits; also: nearly all actives have a fitted effect of over 25% in size
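20 mM phosphate pH 7.0 + 0.01% (detergent screen) or 0.0001% Triton X-100; 5.3 nM AmpC reagent; cpd preinc 15 min RT; nitrocefin (800 uM stock) to start; A480 q20 s × 4 min; Activity was normalised to no-enzyme and no-compound control wells.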
HCMV antiviral: human cytomegalovirus inhibition. AID 1259415. activity change, negative = inhibition, % at 57.5 µM. HFF cells, HCMV-luciferase reporter, 72 h; stronger effect = lower value. 410,000 compounds, 4.5% hits; in the data active = activity change below about -60%; inconclusive = no clear call, values can overlap the other calls; inactive = above about -39%
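Human foreskin fibroblasts infected with luciferase-reporter HCMV at MOI 1 PFU/cell, compounds at two doses. Luciferase measured 72 h post infection; normalized to buffer-only basal and Salinomycin (10uM) controls.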
HCV inh: HCV inhibition | Huh7.5.1 HCVcc-Cre infection, luciferase reporter, 44 h | Potency, µM (titrated, usually from 41.8 µM), usual class: inhibitors | 340,000 compounds, 3.4% hits
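After 44 h co-culture of compound, cells and HCVcc-Cre (~0.5 moi), substrate is added for 15 min at room temperature and luciferase measured over 15 sec. Cells were seeded at 1,000/well and pre-cultured 4 h.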
Hits are given with their value; n = inactive; u = inconclusive; x = not tested or not shown; [ ] = dose if it differs, or a comment. Unless noted, calls follow the shape of the dose curve; as a rule, active = well fitted curve in the direction sought with a large enough effect; inconclusive = small, poorly fitted or top-dose-only effect, or another doubt; inactive = no such curve, though single readings can be large; an effect the other way counts as inactive or inconclusive.

SMILES	AmpC inh no detg	FMDV antiviral	AmpC detergent	HCMV antiviral	HCV inh
O=C(Nc1nc(-c2ccccn2)cs1)c1ccccc1-n1cnnn1	n	n	n	-92	u
COc1ccc(OCc2nnc(SCC(=O)N3CCCc4ccccc43)n2-c2ccc(C)cc2)cc1	n	n	n	n	10µM
CCCSC1=C(C#N)C(c2ccccc2C)CC(=O)N1 (stereo not given)	n	u	n	-99	n
CC(=O)Nc1ccc(NC(=O)CSc2nnc(CNc3ccc(F)cc3)n2CC2CCCO2)cc1 (stereo not given)	n	n	n	n	n
C[C@H](CO)N1C[C@H](C)[C@@H](CN(C)S(=O)(=O)c2ccccc2)OCc2cnnn2CCCC1=O	x	n	x	n	x
Cc1cccc(-n2ncc3c(NCc4cccnc4)ncnc32)c1	n	n	n	n	n
CCOc1ccc(NC(=O)c2cc(S(=O)(=O)NC3CCCC3)ccc2F)cc1	x	n	n	-61	x
CSCCC(NC(=O)c1cccc([N+](=O)[O-])c1)c1nc2ccccc2[nH]1 (stereo not given)	20µM	n	n	n	n
COC12C(COC(N)=O)C3=C(C(=O)C(C)=C(N)C3=O)N1CC1C2N1C (stereo not given)	n	n	n	-105	u
COCCn1c(C)cc(C2=NNC(=Nc3ccc(Cl)cc3Cl)SC2)c1C	n	n	n	n	n
Cc1cccc(N2CCN(C(=O)c3ccccn3)CC2C)c1 (stereo not given)	n	n	n	n	n
Cc1cnc(SCc2ccccn2)nc1C1CCCN(C(=O)c2noc3c2CCCC3)C1 (stereo not given)	x	20µM	x	x	x
CCOC(=O)NNC1CC(=O)N(c2ccccc2)C1=O (stereo not given)	n	n	n	n	n
Cc1cc(N2CCN(C)CC2)nc2ccc(NC(=S)NCCCN3CCc4ccccc4C3)cc12	n	n	n	n	11.2µM
CSc1nnc(CNS(=O)(=O)c2ccc(F)cc2F)n1-c1ccccc1C	x	n	x	x	x
CSc1ccc(CCNC(=O)c2c(C)oc3ncn(C)c(=O)c23)cc1	x	n	n	n	x
COc1ccc(Cn2c(=O)[nH]c3cc(C(=O)N4CCN(c5ccccc5F)CC4)ccc3c2=O)cc1	n	n	n	n	u
NC(=O)c1ccsc1NC(=O)COC(=O)Cc1cccc2ccccc12	n	31.6µM	n	n	u
Cc1ccnc(Sc2ccc([N+](=O)[O-])cn2)n1	n	n	n	-96	n
O=C(NCc1ccccc1F)C(=O)NCC1CCCN1S(=O)(=O)c1ccccc1 (stereo not given)	35.5µM	n	u	n	n[8.37 µM]
CCN1CCN(c2cc(C)c3cc(NC(=O)c4cncc(Br)c4)ccc3n2)CC1	n	n	n	u	5.6µM
COc1ccc(NS(=O)(=O)c2ccc3c(c2)N(C(C)=O)CC(C)S3)c(OC)c1 (stereo not given)	n	n	n	-85	11µM
CC(C)Cc1ccc(CN2CCCC(NC(=O)c3cccc(-n4cnnc4)c3)C2)cc1 (stereo not given)	n	u	n	-60	u
CCN1CCN(c2cc(C)c3cc(NC(=O)/C=C/c4ccc(OCCC(C)C)cc4)ccc3n2)CC1	x	u	n	-79	x
COc1ccc(CCc2ccc3ccccc3n2)cc1	x	n	x	n	n
SMILES	AmpC inh no detg	FMDV antiviral	AmpC detergent	HCMV antiviral	HCV inh
CCOc1ccc(OCC)c(NC(=O)CSc2nc3cccnc3n2C)c1	n	18µM	u	-63	6.3µM
CC1=CC2/C=C(\C)CCC(O)C(O)/C=C/C(=O)C23C(=O)NC(CC(C)C)C3C1C (stereo not given)	n	6.3µM	n	x	u
CC(C)(C)OC(=O)N[C@@H](Cc1ccccc1)c1nnc(S(=O)(=O)Cc2cccc(F)c2)o1	n	u	25µM	x	u
COc1cccc(/C=C2/CCC(CN(C)C)C2=O)c1 (stereo not given)	x	25µM	x	-87	u
O=C(CCSc1nc(-c2ccco2)cc(C(F)(F)F)n1)NCc1cccs1	n	n	n	n	10µM
CCOC(=O)c1c(-c2ccc(C)o2)csc1NC(=O)CN1CCCCC1	n[11.4 µM]	u	n	n	u
O=C(CCSc1ccc(Br)cc1)c1ccc(O)cc1	n	n	n	n	n
CCOC(=O)c1c(C)oc2nc(C)nc(NCc3cccc(Cl)c3)c12	x	n	n	n	x
COCC1CCN(C(=O)C2CCC(=O)N(CCc3cccc(F)c3)C2)CC1 (stereo not given)	n	n	n	n	n
Cc1ccc2c(=O)cc(C(=O)Nc3ccc(S(=O)(=O)Nc4onc(C)c4C)cc3)oc2c1	n	n	n	n	n
Cc1oncc1C(=O)Nc1cccc(C#N)c1	n	n	n	n	n
CC(C)C(NC(=O)c1ccc2c(c1)OCO2)C(=O)N/N=C/c1cccs1 (stereo not given)	n	n	n	n	n
